Measurements: PubChem BioAssay (EPA / NIEHS)
Records with an inconclusive call do not appear. Calls of active or inactive are those of the source. The calls were made as follows: active = hit-call score of the fitted dose curve at least 0.9, where 1 is the maximum; inconclusive = response in the unintended direction; inactive = score below 0.9.

How the values were obtained:
[1] = biological target: rat Serotonin, 5-Hydroxytryptamine Receptor (5HT), Non-Selective Binding, Htr1a (gene 24473) (UniProt P19327); assay: NVS_GPCR_r5HT_NonSelective: NovaScreen (NVS) G Protein-Coupled Receptor Assay for rat Serotonin, 5-Hydroxytryptamine Receptor (5HT), Non-Selective Binding (AID 2283295)
Chain of rat Serotonin, 5-Hydroxytryptamine Receptor (5HT), Non-Selective Binding, Htr1a (gene 24473) (P19327 whole entry, looked up): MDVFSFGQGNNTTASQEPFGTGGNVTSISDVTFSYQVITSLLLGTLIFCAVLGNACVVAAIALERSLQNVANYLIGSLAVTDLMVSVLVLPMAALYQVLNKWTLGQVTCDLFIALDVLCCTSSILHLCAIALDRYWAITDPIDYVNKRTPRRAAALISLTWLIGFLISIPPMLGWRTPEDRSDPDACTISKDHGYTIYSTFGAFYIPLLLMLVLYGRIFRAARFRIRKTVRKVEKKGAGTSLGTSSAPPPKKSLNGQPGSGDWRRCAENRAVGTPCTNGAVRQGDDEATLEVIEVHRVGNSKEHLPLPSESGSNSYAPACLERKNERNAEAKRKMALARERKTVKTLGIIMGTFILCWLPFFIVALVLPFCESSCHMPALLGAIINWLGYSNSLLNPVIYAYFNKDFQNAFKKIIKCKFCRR
In short: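 Rat cortex membrane preparation incubated 1 h with radioligand and test chemical; bound radioactivity counted after filtration. Screening began in duplicate at 25 uM with concentration-series follow-up; fitting relative to DMSO.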

[2] = biological target: rat Adrenergic, Alpha 1A Receptor (Adra1A), Adra1a (gene 29412) (UniProt P43140); assay: NVS_GPCR_rAdra1A: NovaScreen (NVS) G Protein-Coupled Receptor Assay for rat Adrenergic, Alpha 1A Receptor (Adra1A) (AID 2283296)
Chain of rat Adrenergic, Alpha 1A Receptor (Adra1A), Adra1a (gene 29412) (P43140 whole entry, looked up): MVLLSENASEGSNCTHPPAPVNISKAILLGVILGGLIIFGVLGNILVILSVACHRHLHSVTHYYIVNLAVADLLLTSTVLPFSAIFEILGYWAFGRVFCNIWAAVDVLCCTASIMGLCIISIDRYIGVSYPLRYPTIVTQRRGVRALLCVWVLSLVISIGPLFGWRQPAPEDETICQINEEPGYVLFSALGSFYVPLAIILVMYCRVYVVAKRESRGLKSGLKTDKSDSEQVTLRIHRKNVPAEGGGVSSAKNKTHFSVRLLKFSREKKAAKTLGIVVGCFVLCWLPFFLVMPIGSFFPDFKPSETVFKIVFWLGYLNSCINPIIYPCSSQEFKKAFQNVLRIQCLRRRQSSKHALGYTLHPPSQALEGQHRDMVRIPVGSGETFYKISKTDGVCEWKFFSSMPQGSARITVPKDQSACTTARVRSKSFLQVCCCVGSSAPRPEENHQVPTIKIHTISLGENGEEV
In short: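 Filter radiodetection after 1 h competitive binding on CEC-pretreated rat cortical membranes. Duplicate single-point screening at 25 uM; active chemicals retested across concentration series.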

[3] = test system: rat Adrenergic, Alpha 1B Receptor (Adra1B), gene 24173; assay: NVS_GPCR_rAdra1B: NovaScreen (NVS) G Protein-Coupled Receptor Assay for rat Adrenergic, Alpha 1B Receptor (Adra1B) (AID 2283297)
In short: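 Filter-binding radioligand competition on membranes from rat liver, read after 1 h by scintillation counting. Single-concentration duplicate screen at 25 uM, followed by concentration-response on actives, normalised to DMSO.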

Adra2b (gene 24174) = Adra2b (gene 24174) (UniProt P19328); assay: NVS_GPCR_rmAdra2B: NovaScreen (NVS) G Protein-Coupled Receptor Assay for hybird cells Adrenergic, Alpha 2B Receptor (Adra2B) (AID 2283306)
Chain of Adra2b (gene 24174) (P19328 whole entry, looked up): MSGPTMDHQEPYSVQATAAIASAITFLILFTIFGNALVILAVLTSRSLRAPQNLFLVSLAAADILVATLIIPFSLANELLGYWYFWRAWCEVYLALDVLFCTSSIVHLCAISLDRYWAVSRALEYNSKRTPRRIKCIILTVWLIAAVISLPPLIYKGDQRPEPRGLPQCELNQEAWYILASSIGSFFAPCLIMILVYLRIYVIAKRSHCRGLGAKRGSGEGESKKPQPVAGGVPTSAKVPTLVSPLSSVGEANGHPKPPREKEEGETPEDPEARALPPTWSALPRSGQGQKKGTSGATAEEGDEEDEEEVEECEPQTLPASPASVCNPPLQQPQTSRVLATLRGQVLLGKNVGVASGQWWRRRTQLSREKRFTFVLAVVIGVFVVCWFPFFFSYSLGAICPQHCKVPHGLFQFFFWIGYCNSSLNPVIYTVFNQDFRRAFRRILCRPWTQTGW
In short: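 Compounds screened first at 25 uM in duplicate, with actives followed up in concentration-response; specific radioligand displacement from hybrid neuroglioma/blastoma cell membrane preparations measured by filter scintillation counting after 1 h, normalized to DMSO.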

[4] = biological target: rat Neurokinin-1 Receptor (NK1), Tacr1 (gene 24807) (UniProt P14600); assay: NVS_GPCR_rNK1: NovaScreen (NVS) G Protein-Coupled Receptor Assay for rat Neurokinin-1 Receptor (NK1) (AID 2283309)
Chain of rat Neurokinin-1 Receptor (NK1), Tacr1 (gene 24807) (P14600 whole entry, looked up): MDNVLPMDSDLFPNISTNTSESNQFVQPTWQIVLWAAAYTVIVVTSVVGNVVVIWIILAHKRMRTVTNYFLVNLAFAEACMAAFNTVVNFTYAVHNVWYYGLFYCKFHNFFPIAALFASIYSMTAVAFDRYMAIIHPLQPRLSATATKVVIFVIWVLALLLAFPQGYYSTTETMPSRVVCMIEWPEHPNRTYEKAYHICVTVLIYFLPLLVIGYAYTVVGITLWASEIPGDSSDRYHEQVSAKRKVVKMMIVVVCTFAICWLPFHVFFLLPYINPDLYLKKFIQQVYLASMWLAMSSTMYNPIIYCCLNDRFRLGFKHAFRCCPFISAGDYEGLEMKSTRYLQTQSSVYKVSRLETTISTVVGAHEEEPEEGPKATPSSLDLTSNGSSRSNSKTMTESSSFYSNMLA
In short: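 Competitive radioligand binding to NK1 in rat submaxillary membranes, 1 h incubation, filtration and scintillation read-out. Compounds first screened at 25 uM in duplicate, then concentration-response for actives; signal loss relative to DMSO.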

[5] = biological target: rat Opioid Receptor, Non-selective Sodium (Na+) Binding, Oprm1 (gene 25601) (UniProt P33535); assay: NVS_GPCR_rOpiate_NonSelectiveNa: NovaScreen (NVS) G Protein-Coupled Receptor Assay for rat Opioid Receptor, Non-selective Sodium (Na+) Binding (AID 2283311)
Chain of rat Opioid Receptor, Non-selective Sodium (Na+) Binding, Oprm1 (gene 25601) (P33535 whole entry, looked up): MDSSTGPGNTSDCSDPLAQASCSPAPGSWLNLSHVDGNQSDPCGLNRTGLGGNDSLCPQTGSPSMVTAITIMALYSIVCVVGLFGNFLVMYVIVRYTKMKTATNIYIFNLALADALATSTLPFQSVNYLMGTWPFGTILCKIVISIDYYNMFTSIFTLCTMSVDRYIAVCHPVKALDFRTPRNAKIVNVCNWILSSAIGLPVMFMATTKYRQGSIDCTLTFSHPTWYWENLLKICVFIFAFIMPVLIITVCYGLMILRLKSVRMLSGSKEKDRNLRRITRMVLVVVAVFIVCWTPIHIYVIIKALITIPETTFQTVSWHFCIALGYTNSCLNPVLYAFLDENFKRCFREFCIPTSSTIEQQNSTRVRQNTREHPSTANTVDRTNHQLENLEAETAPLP
In short: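 Filtration radioligand binding on rat forebrain membrane preparations, read 1.5 h after dosing. Single-concentration 25 µM primary screen in duplicate, followed by singleton concentration series to 50 µM max for actives; DMSO baseline.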

[6] = biological target: guinea pig Serotonin, 5-Hydroxytryptamine Receptor 4 (5HT4), HTR4 (gene 100135548) (UniProt O70528); assay: NVS_GPCR_g5HT4: NovaScreen (NVS) G Protein-Coupled Receptor Assay for guinea pig Serotonin, 5-Hydroxytryptamine Receptor 4 (5HT4) (AID 2283294)
Chain of guinea pig Serotonin, 5-Hydroxytryptamine Receptor 4 (5HT4), HTR4 (gene 100135548) (O70528 whole entry, looked up): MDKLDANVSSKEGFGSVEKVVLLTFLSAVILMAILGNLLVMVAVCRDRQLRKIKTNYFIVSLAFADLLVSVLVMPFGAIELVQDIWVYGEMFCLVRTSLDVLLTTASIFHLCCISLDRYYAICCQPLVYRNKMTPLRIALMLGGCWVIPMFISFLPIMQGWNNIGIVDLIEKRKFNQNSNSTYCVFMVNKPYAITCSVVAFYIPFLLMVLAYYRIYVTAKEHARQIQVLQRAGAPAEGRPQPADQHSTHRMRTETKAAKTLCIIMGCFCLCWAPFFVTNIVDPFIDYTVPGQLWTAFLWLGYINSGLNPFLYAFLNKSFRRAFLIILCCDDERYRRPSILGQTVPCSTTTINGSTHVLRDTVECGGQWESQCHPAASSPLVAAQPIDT
In short: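 Compounds first screened in duplicate at 25 uM, actives followed up in concentration series. Binding measured as displacement of specific radioligand from guinea pig striatal membranes, 1 h, filter-based scintillation read-out versus DMSO baseline.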

[7] = biological target: Metabotropic glutamate receptor 1 (Rattus norvegicus) (UniProt P23385); assay: NVS_GPCR_rmMGluR1: NovaScreen (NVS) G Protein-Coupled Receptor Assay for rat Glutamate Metabotropic Receptor 1 (MGluR1) (AID 2283305)
In short: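 Binding to native receptor from rat cerebellum extract, measured as displacement of a radioligand (scintillation counting, filter separation) after 1 hour. Compounds tested at 25 uM in duplicate, then titrated to a 50 uM maximum.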

[8] = biological target: rat Somatostatin Receptor (SST), Sstr1 (gene 25033) (UniProt P28646); assay: NVS_GPCR_rSST: NovaScreen (NVS) G Protein-Coupled Receptor Assay for rat Somatostatin Receptor (SST) (AID 2283314)
In short: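 Single-concentration duplicate screen (25 uM), then concentration-response up to 50 uM for chemicals passing a threshold such as 30% inhibition. Membranes came from rat forebrain. Binding was measured 1 h post-dose by filter radiodetection and scintillation, relative to DMSO.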

[9] = biological target: rat Histamine Receptor (H3), Hrh3 (gene 85268) (UniProt Q9QYN8); assay: NVS_GPCR_rH3: NovaScreen (NVS) G Protein-Coupled Receptor Assay for rat Histamine Receptor (H3) (AID 2283303)
In short: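 Filter-binding radioligand competition on rat forebrain membranes, 1 h incubation; compounds screened at 25 µM in duplicate and followed in concentration series to 50 µM, loss of bound signal vs DMSO.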

[10] = biological target: rat Neonicotinoid receptor (NNR), Chrna7 (gene 25302) (UniProt Q05941); assay: NVS_LGIC_rNNR_BungSens: NovaScreen (NVS) Ligand-Gated Ion Channel Assay for rat Neonicotinoid receptor (NNR) (AID 2283315)
Chain of rat Neonicotinoid receptor (NNR), Chrna7 (gene 25302) (Q05941 whole entry, looked up): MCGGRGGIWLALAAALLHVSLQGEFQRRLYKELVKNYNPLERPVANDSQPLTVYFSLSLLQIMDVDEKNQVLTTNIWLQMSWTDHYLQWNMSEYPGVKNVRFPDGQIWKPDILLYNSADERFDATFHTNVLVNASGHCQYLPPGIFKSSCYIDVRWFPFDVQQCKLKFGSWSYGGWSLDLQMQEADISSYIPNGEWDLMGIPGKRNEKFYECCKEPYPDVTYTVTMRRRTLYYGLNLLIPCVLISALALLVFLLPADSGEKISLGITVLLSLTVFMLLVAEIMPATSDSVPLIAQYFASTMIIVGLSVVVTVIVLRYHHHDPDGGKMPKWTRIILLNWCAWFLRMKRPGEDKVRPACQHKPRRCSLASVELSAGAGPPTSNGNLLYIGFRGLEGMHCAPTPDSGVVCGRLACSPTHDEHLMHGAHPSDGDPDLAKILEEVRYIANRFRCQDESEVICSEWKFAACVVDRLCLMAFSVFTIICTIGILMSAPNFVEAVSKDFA
In short: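 Rat cortical membrane preparation incubated 2.5 h with tritiated or iodinated radioligand and test chemical. Bound radioactivity was filtered and counted by scintillation, and displacement was analysed against DMSO.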

[11] = biological target: rat Neurokinin-3 Receptor (NK3), Tacr3 (gene 24808) (UniProt P16177); assay: NVS_GPCR_rNK3: NovaScreen (NVS) G Protein-Coupled Receptor Assay for rat Neurokinin-3 Receptor (NK3) (AID 2283310)
Chain of rat Neurokinin-3 Receptor (NK3), Tacr3 (gene 24808) (P16177 whole entry, looked up): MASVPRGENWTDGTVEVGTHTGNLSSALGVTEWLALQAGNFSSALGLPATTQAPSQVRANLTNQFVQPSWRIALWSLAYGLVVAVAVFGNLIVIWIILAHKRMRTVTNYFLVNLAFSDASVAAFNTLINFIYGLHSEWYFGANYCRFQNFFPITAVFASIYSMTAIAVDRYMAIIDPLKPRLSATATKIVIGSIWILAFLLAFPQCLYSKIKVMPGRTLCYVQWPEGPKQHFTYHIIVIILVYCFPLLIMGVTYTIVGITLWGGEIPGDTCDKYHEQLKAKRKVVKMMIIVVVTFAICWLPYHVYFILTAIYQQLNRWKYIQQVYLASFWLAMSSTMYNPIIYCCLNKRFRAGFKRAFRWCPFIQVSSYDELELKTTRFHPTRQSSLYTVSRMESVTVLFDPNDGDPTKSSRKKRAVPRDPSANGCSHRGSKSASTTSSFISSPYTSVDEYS
In short: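 Filter-based radioligand displacement on rat cortex membrane preparations, read by scintillation 2 h post-dose. Chemicals first tested in duplicate at 25 uM; actives followed up in concentration series with a 50 uM maximum.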

[12] = biological target: rat Vasopressin 1 Receptor (V1), Avpr1a (gene 25107) (UniProt P30560); assay: NVS_GPCR_rV1: NovaScreen (NVS) G Protein-Coupled Receptor Assay for rat Vasopressin 1 Receptor (V1) (AID 2283316)
Chain of rat Vasopressin 1 Receptor (V1), Avpr1a (gene 25107) (P30560 whole entry, looked up): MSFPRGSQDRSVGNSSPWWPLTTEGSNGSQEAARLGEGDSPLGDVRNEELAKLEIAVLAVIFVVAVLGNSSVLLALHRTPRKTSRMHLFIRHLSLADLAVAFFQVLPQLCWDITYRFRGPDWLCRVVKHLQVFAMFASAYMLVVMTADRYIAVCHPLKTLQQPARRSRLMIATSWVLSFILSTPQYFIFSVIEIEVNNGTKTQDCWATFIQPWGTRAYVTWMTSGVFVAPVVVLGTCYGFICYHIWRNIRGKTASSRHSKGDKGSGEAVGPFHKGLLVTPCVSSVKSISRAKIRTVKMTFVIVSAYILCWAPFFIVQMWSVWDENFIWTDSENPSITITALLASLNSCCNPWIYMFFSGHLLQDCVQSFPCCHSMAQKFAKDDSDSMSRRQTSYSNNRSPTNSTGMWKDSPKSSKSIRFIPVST
In short: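 Concentration-response up to 50 uM for chemicals passing a threshold such as 30% inhibition in an initial duplicate 25 uM screen. Displacement of radioligand from rat liver membranes measured after 1.5 h by filtration and scintillation.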

[13] = NVS_IC_rCaDHPRCh_L: NovaScreen (NVS) Ion Channel Assay for rat Calcium Channel, Type L, Dihydropyridine Site (CaDHPRCh_L) (AID 2283320)
In short: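 Rat cortex membrane preparation; dihydropyridine-site radioligand displacement read 1 h post-dose by filtration and scintillation. Primary single-point screen 25 uM in duplicate, then concentration series to 50 uM maximum; DMSO as negative control.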

[14] = biological target: rat Gamma-Aminobutyric Acid Type B Receptor (GABBR), Gabbr1 (gene 81657) (UniProt Q9Z0U4); assay: NVS_GPCR_rGABBR: NovaScreen (NVS) G Protein-Coupled Receptor Assay for rat Gamma-Aminobutyric Acid Type B Receptor (GABBR) (AID 2283301)
Chain of rat Gamma-Aminobutyric Acid Type B Receptor (GABBR), Gabbr1 (gene 81657) (Q9Z0U4 whole entry, looked up): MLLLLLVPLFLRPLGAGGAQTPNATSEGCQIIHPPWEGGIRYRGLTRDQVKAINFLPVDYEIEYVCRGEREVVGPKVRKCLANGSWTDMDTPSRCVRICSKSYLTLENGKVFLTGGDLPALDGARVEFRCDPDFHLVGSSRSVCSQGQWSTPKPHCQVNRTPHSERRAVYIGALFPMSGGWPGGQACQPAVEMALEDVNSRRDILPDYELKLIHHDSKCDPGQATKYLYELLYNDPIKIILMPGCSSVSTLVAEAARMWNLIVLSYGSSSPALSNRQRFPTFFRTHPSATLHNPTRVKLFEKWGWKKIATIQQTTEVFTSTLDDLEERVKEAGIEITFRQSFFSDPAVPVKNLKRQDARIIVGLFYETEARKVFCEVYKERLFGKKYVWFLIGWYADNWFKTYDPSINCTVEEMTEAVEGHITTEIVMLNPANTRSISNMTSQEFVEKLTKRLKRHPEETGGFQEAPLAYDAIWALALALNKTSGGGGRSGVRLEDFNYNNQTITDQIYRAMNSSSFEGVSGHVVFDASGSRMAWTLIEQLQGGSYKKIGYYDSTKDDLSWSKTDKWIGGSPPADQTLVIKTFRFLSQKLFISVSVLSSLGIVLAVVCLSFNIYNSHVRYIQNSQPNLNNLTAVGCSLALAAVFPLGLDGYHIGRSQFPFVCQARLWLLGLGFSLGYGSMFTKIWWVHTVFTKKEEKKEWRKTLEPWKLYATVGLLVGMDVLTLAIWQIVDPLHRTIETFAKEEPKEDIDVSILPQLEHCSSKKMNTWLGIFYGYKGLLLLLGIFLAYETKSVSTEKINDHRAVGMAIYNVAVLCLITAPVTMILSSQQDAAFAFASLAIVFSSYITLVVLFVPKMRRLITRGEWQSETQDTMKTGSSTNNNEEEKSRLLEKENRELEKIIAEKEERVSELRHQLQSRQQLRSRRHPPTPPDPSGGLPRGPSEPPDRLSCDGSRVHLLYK
In short: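 Rat cortical membrane preparation, competitive radioligand binding for 1 h with filtration and scintillation readout. Actives from duplicate single-point 25 uM screening proceeded to concentration series with 50 uM top concentration.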

[15] = biological target: mouse Cholecystokinin, CCK2 Receptor (CCKB), Cckbr (gene 12426) (UniProt P56481); assay: NVS_GPCR_mCKKBCentral: NovaScreen (NVS) G Protein-Coupled Receptor Assay for mouse Cholecystokinin, CCK2 Receptor (CCKB) (AID 2283293)
In short: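 Mouse forebrain membrane preparation incubated 2 h with chemical and radioligand; bound radioactivity counted after filtration. Single-concentration duplicate screen at 25 uM, then concentration series to 50 uM max for hits, DMSO as baseline.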

[16] = biological target: rat Glutamate Metabotropic Receptor 5 (MGluR5), Grm5 (gene 24418) (UniProt P31424); assay: NVS_GPCR_rmMGluR5: NovaScreen (NVS) G Protein-Coupled Receptor Assay for rat Glutamate Metabotropic Receptor 5 (MGluR5) (AID 2283307)
In short: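 Compounds first screened in duplicate at 25 uM, then in concentration series up to 50 uM if over threshold. Radioligand displacement on rat whole-brain membranes, filtration and scintillation counting after 1.5 h; binding loss relative to DMSO.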

[17] = biological target: bovine Gamma-Aminobutyric Acid Type A Receptor BDZ, alpha 5 site (GABARa5), GABRA5 (gene 523515) (UniProt Q08E50); assay: NVS_LGIC_bGABARa5: NovaScreen (NVS) Ligand-Gated Ion Channel Assay for bovine Gamma-Aminobutyric Acid Type A Receptor BDZ, alpha 5 site (GABARa5) (AID 2283323)
In short: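 Tested first in duplicate at a single 25 uM, with hits re-run in concentration series to a 50 uM maximum. Bovine hippocampal membranes; specific radioligand displacement measured by filter scintillation counting 1 hr post-dose.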

[18] = biological target: rat Adrenergic Receptor, Beta (Adrb), Non-selective Binding, Adrb1 (gene 24925) (UniProt P18090); assay: NVS_GPCR_rAdrb_NonSelective: NovaScreen (NVS) G Protein-Coupled Receptor Assay for rat Adrenergic Receptor, Beta (Adrb), Non-selective Binding (AID 2283298)
In short: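 Rat cortical membranes incubated 1 h with beta-adrenergic radioligand and test chemical; bound ligand measured by filtration and scintillation counting. Screen at 25 uM duplicate, then concentration series with 50 uM maximum; loss of signal versus DMSO.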

CCN(CC)C(=O)c1cc(S(=O)(=O)Cc2ccccc2)c(N2CCC(c3ccccc3)CC2)cc1N(CC)CCN(C)C
AC50 [1]: 11.3 µM (active) | AC50 [2]: 17.8 µM (active) | AC50 [3]: 6.1 µM (active) | AC50 (Adra2b (gene 24174)): 7.81 µM (active) | AC50 [4]: 23.4 µM (active) | outcome [5]: inactive

O=c1[nH]sc2ccccc12
AC50 [6]: 33.7 µM (active) | AC50 [7]: 35.9 µM (active) | AC50 (Adra2b (gene 24174)): 37.4 µM (active) | outcome [8]: inactive

COc1cc(C(=O)NC2CCN(C)CC2)ccc1Nc1ncc2c(n1)N(C1CCCC1)CC(F)(F)C(=O)N2C
AC50 [6]: 8.4 µM (active) | outcome [1]: inactive | AC50 [2]: 7.27 µM (active) | AC50 [3]: 15.5 µM (active) | AC50 [9]: 3.19 µM (active) | AC50 (Adra2b (gene 24174)): 18.8 µM (active) | AC50 [4]: 13.9 µM (active) | outcome [5]: inactive | outcome [10]: inactive

COc1ccc2cc(S(=O)(=O)N[C@H](CC(=O)N[C@H](Cc3ccc(CN4[C@H](C)CCC[C@@H]4C)cc3)C(=O)N(C)C(C)C)c3ccc4c(c3)OCO4)ccc2c1
AC50 [6]: 16.8 µM (active) | outcome [1]: inactive | outcome [2]: inactive | AC50 [3]: 23.9 µM (active) | AC50 (Adra2b (gene 24174)): 11.1 µM (active) | AC50 [4]: 11.4 µM (active) | AC50 [11]: 8.07 µM (active) | AC50 [5]: 4.72 µM (active) | AC50 [8]: 5.07 µM (active) | outcome [10]: inactive | outcome [12]: inactive | AC50 [13]: 21.5 µM (active)

COc1cccc([C@H](O)C2CCN(CCc3ccc(F)cc3)CC2)c1OC
AC50 [6]: 25 µM (active) | AC50 [1]: 5.58 µM (active) | AC50 [3]: 0.26 µM (active) | outcome [14]: inactive | AC50 (Adra2b (gene 24174)): 1.85 µM (active) | AC50 [5]: 15.7 µM (active) | AC50 [13]: 25 µM (active)

CCCC(=O)OCCC(C)C
outcome [15]: inactive

Clc1cc(Cl)c2c(c1)N=C1CCCCCN1C2
AC50 [6]: 5.45 µM (active) | AC50 [2]: 3.54 µM (active) | AC50 [3]: 5.42 µM (active) | AC50 (Adra2b (gene 24174)): 5.33 µM (active) | AC50 [10]: 5.61 µM (active)

Cc1cc2c(cc1C(F)(F)F)N(C(=O)Nc1ccc(Oc3cccnc3C)nc1)CC2
AC50 [6]: 5.92 µM (active) | AC50 [1]: 0.43 µM (active)

O=C(O)Cc1cc(I)c(Oc2ccc(O)c(I)c2)c(I)c1
outcome [14]: inactive | outcome [10]: inactive

O=C1O[C@H]([C@@H](O)CO)C(O)=C1O
AC50 [12]: 6.57 µM (active)

Cc1oc2c(NC(=O)c3c(Cl)cccc3Cl)cccc2c1C(C)(C)O
outcome [4]: inactive

Cc1cc(F)ccc1-c1cc(N2CC[C@@H](O)[C@H]2CO)ncc1N(C)C(=O)C(C)(C)c1cc(C(F)(F)F)cc(C(F)(F)F)c1
AC50 [7]: 8.39 µM (active) | AC50 [4]: 0.274 µM (active) | outcome [5]: inactive

O=CCCCC=O
outcome [16]: inactive

CCCCOC(=O)c1ccc(O)cc1
outcome [3]: inactive | AC50 [5]: 25 µM (active)

CC(C)(C)c1csc(-c2cc3cc(OCc4ccccc4CC(=O)O)ccc3o2)n1
outcome [4]: inactive | outcome [10]: inactive

CC(C)(O)c1ccc(CNC(=O)c2cccnc2Oc2ccc3nonc3c2)cc1
outcome [17]: inactive

O=c1c(-c2ccc(O)cc2)coc2cc(O)cc(O)c12
outcome [5]: inactive

Cc1ncc(CO)c(CO)c1O
outcome [14]: inactive

O=C1CCC(C2CCCCC2)CC1
outcome (Adra2b (gene 24174)): inactive | outcome [10]: inactive

CCCCCCCCN(C)CCCCCCCC
outcome [18]: inactive | AC50 [13]: 16.4 µM (active)

CCCOC(=O)c1cc(O)c(O)c(O)c1
AC50 [11]: 7.59 µM (active)

CCCCCCCCOC(=O)c1cc(O)c(O)c(O)c1
outcome [11]: inactive

c1ccc(C[n+]2cccc3ccccc32)cc1
AC50 [2]: 11 µM (active) | outcome [9]: inactive | AC50 (Adra2b (gene 24174)): 12.2 µM (active) | outcome [4]: inactive | AC50 [10]: 25 µM (active)

Cc1c2ccccc2c(C)c2c1ccc1ccccc12
AC50 [12]: 25 µM (active)

CC[C@H](NC(=O)c1cc(F)ccc1NS(=O)(=O)c1cccc2cccnc12)c1ccccc1
outcome [18]: inactive | outcome [4]: inactive

CC(O)CC(C)(C)O (stereo unspecified)
outcome [11]: inactive | outcome [5]: inactive

CC(C)(c1cc(Br)c(O)c(Br)c1)c1cc(Br)c(O)c(Br)c1
outcome [5]: inactive

Clc1ccccc1C(c1ccccc1)(c1ccccc1)n1ccnc1
outcome [5]: inactive | AC50 [12]: 36.5 µM (active)

C[C@]12CC[C@@H]3c4ccc(O)cc4CC[C@H]3[C@@H]1CC[C@H]2O
outcome [5]: inactive
